These results are taken from PubChem BioAssay (NCI).

The panel holds about 83,000 compounds, 20% with a hit somewhere; the sample as a whole holds those more often.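 Interpretation: 100, growth as untreated; towards 0, rising growth inhibition; 0, no net growth; 0 to -100, cell death. Compounds scoring below 10 were considered active.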 The source made the active and inactive calls.

This experiment deals with MDA-MB-468 breast. The experiment in a line: NCI-60 one-dose screen, 48 h (100 = growth as untreated, 0 = no growth, -100 = all killed). Conditions: 10 µM unless noted.
With `O=C(NCCO)c1cccnc1`, the growth was 93.7% (inactive).
As to `CC1(C)C(N)=Nc2cc(OCCCN3Cc4ccccc4C3)c(OCC3CC3)cc21`, the growth is 47.3% (inactive).
The same measure for `O=C(NNc1ccccc1)c1ncc[nH]1`: 75.6% (inactive); for `CC(C)=CC/C=C(/C)[C@H]1CC[C@]2(C)[C@@H]1CC[C@@H]1[C@@]3(C)CCCNC(C)(C)[C@@H]3CC[C@]12C`: -50.1% [100 µM] (active); for `COC(=O)c1c2c(c(C)[n+]([O-])c1C)C(=O)C(NCc1ccccc1)=CC2=O`: -31.8% (active).
On to `CN1CCN(CC#CCNC(=O)[C@]23CCC(C)(C)C[C@H]2C2=CC[C@@H]4[C@@]5(C)Cc6c([nH]c7ccccc67)C(C)(C)[C@@H]5CC[C@@]4(C)[C@]2(C)CC3)CC1`, for which the growth is 91.2% (inactive).
Regarding `C=CCNc1ccccc1`, the growth was 108% (inactive).
As for `CCOc1ccc(/C=N\N2CCCCCC2)cc1OCC`, the growth was 111% (inactive).
Take `O=C(O)c1ccc(CNc2ccc(C(=O)CCl)cc2)cc1`: the growth is 63.8% (inactive).
On to `OCCN1CCCN(CCCN2c3ccccc3Sc3ccc(C(F)(F)F)cc32)CC1`, for which the growth was 39.6% (inactive).
With `OC(c1ccccn1)C(O)c1ccccn1` (stereo not given), the growth is 113% (inactive).
For `Nc1nc2nnc(-c3ccccc3)c(-c3ccccc3)n2n1`, the growth is 99.9% (inactive).
`Oc1ccc(-c2nc3ccccc3s2)cc1CN(Cc1ccccn1)Cc1ccccn1`: the growth is 13.6% (inactive).
For `c1ccc2c(c1)CCN(NCCN1CCCC1)C2`, the growth is 109% (inactive).
With `COC(=O)[C@]12CC[C@@H](C)[C@H](C)[C@@H]1C1=CC[C@@H]3[C@@]4(C)C(C=O)=C[C@@](C)(COS(C)(=O)=O)[C@@H]4C(=O)C[C@@]3(C)[C@]1(C)CC2`, the growth was 38% (inactive).
